Assay outcomes deposited in PubChem by NMMLSC.
RGS4-Gao reg – modulators of RGS4 binding to Galphao, primary screen, biochemical, multiplexed bead flow cytometry | Guanine nucleotide-binding protein G(o) subunit alpha (Homo sapiens), P09471 | actives lie on both sides | binding response (% of control), % at 10 µM | 220,000 compounds, 0.33% hits | AID 1415, 2008; in the data active = binding response below about 49% or above about 150%; inactive = in between;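 also: fluorescent Galphao activated with aluminum fluoride binding bead-coupled RGS4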
Target sequence (P09471 whole entry, looked up): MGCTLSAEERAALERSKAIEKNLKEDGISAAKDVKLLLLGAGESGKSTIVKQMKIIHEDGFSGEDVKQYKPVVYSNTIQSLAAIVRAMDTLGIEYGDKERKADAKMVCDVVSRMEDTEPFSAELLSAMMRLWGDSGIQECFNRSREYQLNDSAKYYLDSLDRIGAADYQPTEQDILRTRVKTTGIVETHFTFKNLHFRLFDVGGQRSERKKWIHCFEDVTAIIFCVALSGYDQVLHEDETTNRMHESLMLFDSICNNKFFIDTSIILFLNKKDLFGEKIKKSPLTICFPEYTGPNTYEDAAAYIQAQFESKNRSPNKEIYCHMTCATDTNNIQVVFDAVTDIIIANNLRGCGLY
RGS16-Gao – modulators of RGS16 binding to Galphao, primary screen, biochemical, human proteins, multiplexed bead flow cytometry; 220,000 compounds, 0.38% hits; Regulator of G-protein signaling 16 (Homo sapiens) + Guanine nucleotide-binding protein …; AID 1441, 2008; binding response (% of control), % at 10 µM; bead-based flow cytometry RGS16-Galphao binding, fluorescence; actives lie on both sides;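 also: Galphao activated by GDP with aluminum fluoride before binding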
Target sequence (O15492 whole entry, looked up): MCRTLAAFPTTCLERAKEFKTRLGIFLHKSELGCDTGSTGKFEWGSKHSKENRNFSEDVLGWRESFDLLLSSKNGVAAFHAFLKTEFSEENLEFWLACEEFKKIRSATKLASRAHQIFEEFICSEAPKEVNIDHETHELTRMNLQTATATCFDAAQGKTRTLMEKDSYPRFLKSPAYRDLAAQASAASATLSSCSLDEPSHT
Target sequence (P09471 whole entry, looked up): as the sequence (P09471 whole entry, looked up) above
RGS8-Gao reg – RGS8-Galphao binding modulators, primary screen, biochemical, multiplexed bead flow cytometry. Guanine nucleotide-binding protein G(o) subunit alpha (Homo sapiens), P09471. actives lie on both sides. response (percent of control binding), % at 10 µM. 220,000 compounds, 0.34% hits; in the data active = response below about 60% or above about 140%; inactive = in between;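 also: Galphao activated as the GDP aluminium fluoride complex binding bead-coupled RGS8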
RGS7-Gao reg – RGS7-Galphao binding modulators, primary screen, biochemical, multiplexed bead flow cytometry | AID 1439, 2008 | Guanine nucleotide-binding protein G(o) subunit alpha (Homo sapiens), P09471 | 220,000 compounds, 0.35% hits | actives lie on both sides | binding response (% of control), % at 10 µM; in the data active = binding response below about 49% or above about 150%; inconclusive = no clear call, values can overlap the other calls; inactive = in between;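 also: fluorescent Galphao held in activated GDP-AlF4 state binding bead-coupled RGS7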
GSH bead fluor – compound fluorescence on glutathione beads, profiling panel, artefact control, biophysical, 488/530 nm, flow cytometry; GSH beads flow cytometry, compound fluorescence 488/530 nm; active compounds read high; fluorescence (KMESF) at 10 µM; 190,000 compounds, 0.25% hits; in the data active = fluorescence above about 89;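 also: glutathione beads carrying GST-tagged Bcl family fusion proteins plus one bare bead set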
Avidin bead fluor – green autofluorescence of compounds with avidin beads – biophysical, 488/530 nm, flow cytometry, artefact control, profiling panel; compound fluorescence 488/530 nm; active compounds read high; fluorescence (KMESF) at 10 µM; 220,000 compounds, 0.38% hits; in the data active = fluorescence above about 47
RGS-Gao – modulators of RGS–Galpha-o binding, primary screen, biochemical, multiplexed beads, flow cytometry, RGS4/7/8/16/19; RGS4–Galpha-o binding response, % at 10 µM; 1,600 compounds, 99% hits; multiplexed bead flow cytometry; shares compounds with RGS16-Gao;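 also: fluorescently labeled Galpha-o bound to GDP with aluminium fluoride binding biotinylated RGS beads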
Biotin-avidin – disruption of biotin probe capture by avidin, counter-screen for RGS protein interaction modulators, biochemical, flow cytometry, bead-based; shares compounds with RGS16-Gao; streptavidin beads, fluorescein-biotin binding; inhibition, % at 10 µM; 1,700 tested, under 10 active; AID 1783, 2009;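 active = inhibition above 50%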;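 also: median green fluorescence of gated singlet beads compared with DMSO control wells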
RGS8-Gao single – RGS8-Galphao binding modulators, confirmation, biochemical, multiplexed bead flow cytometry, single concentration; shares compounds with RGS16-Gao; bead-based flow cytometry RGS8-Galphao binding, fluorescence; actives lie on both sides; binding response (% of control), % at 10 µM; 1,700 compounds, 3% hits; AID 1836, 2009; in the data active = binding response below about 72% or above about 130%; inactive = in between;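 also: Galphao activated as GDP AlF4 complex before binding bead RGS8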
RGS7-Gao single – RGS7-Galphao binding modulators, confirmation, biochemical, multiplexed bead flow cytometry, single concentration; response (percent of control binding), % at 10 µM; shares compounds with RGS16-Gao; bead-based flow cytometry RGS7-Galphao binding; actives lie on both sides; AID 1837, 2009; 1,700 compounds, 7.8% hits; in the data active = response below about 75% or above about 130%; inactive = in between;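 also: fluorescent Galphao activated with GDP and aluminum fluoride binding bead-coupled RGS7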
RGS16-Gao conf – modulators of RGS16-Galphao protein binding, confirmation, biochemical, single concentration, multiplexed bead flow cytometry; bead-based flow cytometry; actives lie on both sides; AID 1838, 2009; response (% of control binding), % at 10 µM; 1,700 compounds, 4% hits; shares compounds with RGS16-Gao; in the data active = response below about 74% or above about 130%; inactive = in between;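 also: Galphao activated as the GDP aluminium fluoride complex binding bead-coupled RGS16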
RGS4-Gao confirm – modulators of RGS4-Galphao protein binding, confirmation, biochemical, single concentration, multiplexed bead flow cytometry; shares compounds with RGS16-Gao; actives lie on both sides; binding response (% of control), % at 10 µM; 1,700 compounds, 4% hits; in the data active = binding response below about 74% or above about 130%; inactive = in between
RGS19-Gao conf – regulators of RGS19-Galphao binding, confirmation, biochemical, single point, multiplexed bead flow cytometry | shares compounds with RGS16-Gao | AID 1841, 2009 | bead-based flow cytometry RGS19-Galphao binding; actives lie on both sides | response (percent of control binding), % at 10 µM | 1,700 compounds, 5% hits; in the data active = response below about 50% or above about 160%; inactive = in between
Of the large screens only hits and unclear results are named; the others gave an inactive call (follow-up assays come after a bar, where shown); [ ] = remark or other dose. The list is not random: actives were taken first. Their share in the collection is about 1.2%. Unless noted, no rule for the calls is given here.

CC(=O)Nc1ccc(S(=O)(=O)NCC(=O)OCC(=O)N2CCN(c3ccccc3)CC2)cc1	RGS16-Gao 21 | RGS-Gao 82 | Biotin-avidin inactive | RGS8-Gao single inactive | RGS7-Gao single inactive | RGS16-Gao conf inactive | RGS4-Gao confirm inactive | RGS19-Gao conf inactive
CCCCc1ccc(NC(=O)N2CCNC(=O)C2CC(=O)Nc2ccsc2C(=O)OC)cc1 (stereo not drawn)	RGS7-Gao reg inconclusive (no result: GSH bead fluor)
Cn1c(NCc2cc(Br)ccc2O)nc2ccccc21	RGS8-Gao reg 141[activator] | RGS-Gao 119 | Biotin-avidin inactive | RGS8-Gao single inactive | RGS7-Gao single 72 | RGS16-Gao conf inactive | RGS4-Gao confirm inactive | RGS19-Gao conf inactive
CN(CC(=O)N1CCN(Cc2ccccc2)CC1)S(=O)(=O)c1cccc2nsnc12	none
CCCn1c(NCc2c[nH]c3ccccc23)nc2ccccc21	RGS8-Gao reg 143.2[activator] | RGS-Gao 104.5 | Biotin-avidin inactive | RGS8-Gao single inactive | RGS7-Gao single inactive | RGS16-Gao conf inactive | RGS4-Gao confirm inactive | RGS19-Gao conf inactive
CC(C)(C)c1ccc(-c2noc(C(=O)NN)n2)cc1	RGS16-Gao 13.8, RGS7-Gao reg inconclusive (no result: GSH bead fluor) | RGS-Gao 82.8 | Biotin-avidin inactive | RGS8-Gao single inactive | RGS7-Gao single inactive | RGS16-Gao conf inactive | RGS4-Gao confirm inactive | RGS19-Gao conf inactive
Cc1nn(C)cc1C(C(=O)NC1CCCCC1)N(C(=O)Cc1cccs1)c1ccc(Cl)cc1 (stereo not drawn)	none
CNC(=O)C1CC(=O)N(CCCc2ccccc2)C(=Nc2ccccc2)S1 (stereo not drawn)	RGS16-Gao 22 | RGS-Gao 94 | Biotin-avidin inactive | RGS8-Gao single inactive | RGS7-Gao single inactive | RGS16-Gao conf inactive | RGS4-Gao confirm inactive | RGS19-Gao conf inactive
O=C(O)CCSc1nnc(SCC(=O)NCC(F)(F)F)s1	RGS16-Gao 8.8 | RGS-Gao 93 | Biotin-avidin inactive | RGS8-Gao single inactive | RGS7-Gao single inactive | RGS16-Gao conf inactive | RGS4-Gao confirm inactive | RGS19-Gao conf inactive
Cc1cc(S(=O)(=O)N2CCN(c3ccccc3C)CC2)ccc1F	none
O=C(CSc1nnc(CCCO)n1-c1ccccc1)Nc1nccs1	none
Cc1cccc(C)c1OCCN1C(=O)NC(C)(c2ccccc2)C1=O (stereo not drawn)	none
CCCCNC(=O)c1cnc2n(c1=O)CCS2	none
N#CC1=C(N)Oc2ccc3ccc(O)cc3c2C1c1ccsc1 (stereo not drawn)	none
O=C(NCCCCCCNC(=O)c1cncc(O)c1)c1cncc(O)c1	RGS7-Gao reg inconclusive (no result: GSH bead fluor)
CCC(C)(C)n1nnnc1CN1CCN(c2ccc(OC)cc2)CC1	none
Cc1ccc2[nH]cc(CCNC(=O)Nc3ccccc3)c2c1	none (no result: RGS4-Gao reg, RGS16-Gao, RGS8-Gao reg, RGS7-Gao reg, Avidin bead fluor) | Biotin-avidin inactive | RGS8-Gao single inactive | RGS7-Gao single inactive | RGS16-Gao conf inactive | RGS4-Gao confirm inactive | RGS19-Gao conf inactive
Cc1cc(C)n(C(=O)c2c([N+](=O)[O-])c(C)nn2C)n1	GSH bead fluor 150
COc1ccc(-c2nc(-c3ccccc3)nc(N3CCN(C)CC3)c2C#N)cc1	Avidin bead fluor 51
COc1ccccc1-c1noc(-c2cc(OC)c(OC)c(OC)c2)n1	none
COc1ccccc1N(C)S(=O)(=O)c1ccc(C(=O)Nc2nc(C)cs2)cc1	none
COc1ccc2nc(N/C(N)=N/C(=S)Nc3c(C)cccc3C)nc(C)c2c1	RGS16-Gao 203[activator] | RGS-Gao 113 | Biotin-avidin inactive | RGS8-Gao single inactive | RGS7-Gao single inactive | RGS16-Gao conf inactive | RGS4-Gao confirm inactive | RGS19-Gao conf inactive
Oc1oc(-c2ccc(Br)cc2)nc1C=Nc1ccc(Br)cn1	RGS8-Gao reg 146[activator] | RGS-Gao 134 | Biotin-avidin inactive | RGS8-Gao single inactive | RGS7-Gao single inactive | RGS16-Gao conf inactive | RGS4-Gao confirm inactive | RGS19-Gao conf inactive
Cc1cccc(-c2ncc(CN3CCN(CCC(C)C)C(CCO)C3)cn2)c1 (stereo not drawn)	none
COc1ccc(N2CCN(c3nc4ccccc4n3CC(=O)c3ccccc3)CC2)cc1	RGS7-Gao reg 165.4[activator], Avidin bead fluor 76 | RGS-Gao 107.8 | Biotin-avidin inactive | RGS8-Gao single inactive | RGS7-Gao single inactive | RGS16-Gao conf inactive | RGS4-Gao confirm inactive | RGS19-Gao conf inactive
Cc1cnc(-c2nnc(N(C)C(=O)C3CCCO3)s2)cn1 (stereo not drawn)	RGS16-Gao -47 | RGS-Gao 56 | Biotin-avidin inactive | RGS8-Gao single inactive | RGS7-Gao single inactive | RGS16-Gao conf inactive | RGS4-Gao confirm inactive | RGS19-Gao conf inactive
Nc1nc(SCC(=O)Nc2ccc(Cl)cc2)[nH]c(=O)c1-c1ccccc1	none
Cc1cc(Nc2ccccc2C(=O)O)n(-c2ccc([N+](=O)[O-])cc2)n1	RGS7-Gao reg inconclusive (no result: GSH bead fluor)
